# Rows were chosen to be rich in hits. Some 7.3% of all compounds tested hit in one or more screens of this group.
# Rab9 promoter act: qHTS Assay for Rab9 Promoter Activators | Huh7 Rab9 promoter-luciferase reporter, luminescence, 24 h | Potency, µM (series often up to 9.22 µM), for inactives: at the highest dose activation, negative = inhibition, actives largely listed as activators | hit rate 2.8% among 320,000 | AID 485297, 2010; further: % of control where 0% means no effect; nearly all actives have a fitted effect of over 60% in size
#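 Cell-based reporter: Huh7 stable for Rab9 promoter-driven luciferase, plated in reduced-serum medium with 10% FBS at 1500 cells/well, compound-treated 24 h at 37 °C, luminescence read after 10 min reagent.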
# NPC1 prom act: qHTS Assay for NPC1 Promoter Activators. Huh7 NPC1 promoter luciferase reporter, 24 h. Potency, µM (top dose mostly 9.22 µM), for the others: at the top dose activation, actives largely listed as activators. hit rate 2.4% among 320,000; further: % of control where 0% means no effect; nearly all actives have a fitted effect of over 60% in size
#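 Compounds in DMSO were transferred onto Huh7 NPC1-luciferase reporter cells pre-incubated 2 h; after 24 h at 37 °C, Amplite reagent was dispensed and luminescence recorded 10 min later.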
# SMN2 splice enh: qHTS Assay for Enhancers of SMN2 Splice Variant Expression; HEK293 SMN2-luciferase splicing reporter, luminescence, 30-36 h; Potency, µM (doses to about 46.1 µM), without a hit: at the highest dose activity change, positive = activation, most hits filed as activators; hit rate 2.8% among 210,000; AID 1458, 2008; further: % of control where 0% means no effect; nearly all actives have a fitted effect of over 55% in size
#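 HEK293 cells carry an SMN2 minigene-luciferase reporter in which exon 7 inclusion puts luciferase in frame. Cells were seeded at 2000 cells/well, attached for 10-12 hours, then exposed to compounds for 30-36 hours at 37C before ONE-Glo luminescence.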
# ELG1 genotox: qHTS screen for small molecules that induce genotoxicity in human embryonic kidney (HEK293T) cells expressing luciferase-tagged ELG1; HEK293T ELG1-luciferase reporter, luminescence, 16 h; Potency, µM (top dose mostly 46 µM), without a hit: at the top dose activity change, positive = activation, most hits filed as activators; hit rate 1.3% among 330,000; AID 504466, 2011; further: % of control where 0% means no effect; nearly all actives have a fitted effect of over 60% in size
#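 DMSO vehicle served as control against compound-treated ELG1-luciferase HEK293T cells; exposure lasted 16 hr at 37 °C and 5% CO2, followed by ONE-Glo luminescence detection after 30 min.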
# FLuc counter: qHTS profiling assay for firefly luciferase inhibitor/activator using purifed enzyme and Km concentrations of substrates (counterscreen for miR-21 project). hit rate 6.9% among 360,000. purified FLuc, Km substrates, luminescence inhibition. Potency, µM (series often up to 57.5 µM), for the others: at the top dose activity change, negative = inhibition, usual class: inhibitors;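 further: plate controls were vehicle for no effect and reference inhibitor for full effect; nearly all actives have a fitted effect of over 55% in size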
# Target sequence (P08659 whole entry, looked up): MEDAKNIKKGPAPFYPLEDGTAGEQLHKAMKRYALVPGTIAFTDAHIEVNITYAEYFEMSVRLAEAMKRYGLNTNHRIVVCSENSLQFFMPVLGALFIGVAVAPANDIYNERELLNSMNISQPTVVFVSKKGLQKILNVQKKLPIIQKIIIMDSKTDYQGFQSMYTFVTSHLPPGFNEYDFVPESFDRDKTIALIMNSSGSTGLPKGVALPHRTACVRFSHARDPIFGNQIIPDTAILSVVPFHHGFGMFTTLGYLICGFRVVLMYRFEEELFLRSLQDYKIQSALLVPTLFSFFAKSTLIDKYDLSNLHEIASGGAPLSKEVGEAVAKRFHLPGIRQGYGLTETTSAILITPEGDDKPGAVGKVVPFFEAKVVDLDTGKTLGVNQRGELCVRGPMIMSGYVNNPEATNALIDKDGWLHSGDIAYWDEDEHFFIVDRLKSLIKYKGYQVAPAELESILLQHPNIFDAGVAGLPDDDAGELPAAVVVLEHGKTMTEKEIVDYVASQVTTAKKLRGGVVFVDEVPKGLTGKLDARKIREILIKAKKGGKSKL
#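 Purified P. pyralis luciferase, 10 nM final, with Km-level 10 uM D-luciferin and 10 uM ATP in 50 mM Tris acetate pH 7.5, 10 mM Mg acetate, 0.01% Tween-20, 0.05% BSA; 6-point qHTS titration about 60 µM downward; luminescence read.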
# KinaseGlo FLuc: Counterscreen for Luciferase (Kinase-Glo TM) Inhibition; hit rate 0.28% among 200,000; AID 1379, 2008; Kinase-Glo luciferase, ATP luminescence, 8 min; Potency, µM (doses to about 38.3 µM), for inactives: at the highest dose activity change, negative = inhibition, usual class: inhibitors; further: on the % scale 0 is the no-effect control and ±100 the full control effect; nearly all actives have a fitted effect of over 60% in size
#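 Substrate mix (final 50 mM imidazole pH 7.2, 50 mM KCl, 7 mM MgCl2, 10 uM ATP, 0.01% Tween 20, 0.05% BSA) plus pin-tool compound, then Kinase-Glo detection mix; 8 min ambient, luminescence read.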
# An asterisk follows results filed as active; ? = inconclusive; . = not tested or not shown; [ ] = another dose, or the depositor's remark. The call rests on the fitted dose curve; in most records, active means well fitted curve in the direction sought with a large enough effect; inconclusive means small, poorly fitted or top-dose-only effect, or another doubt; inactive means no such curve, though single readings can be large; an effect the other way counts as inactive or inconclusive. Potency means the concentration at half of the fitted maximal effect.
SMILES,Rab9 promoter act,NPC1 prom act,SMN2 splice enh,ELG1 genotox,FLuc counter,KinaseGlo FLuc
CC1CCN(c2oc(-c3cccs3)nc2S(=O)(=O)c2ccc(Cl)cc2)CC1,.,.,-1.6%,.,-1.8%,.
N#C/C(=C(/O)c1ccco1)c1nc2ccccc2s1,3.16µM*,2.24µM*,24.8%,13.5%,8.49µM*,-8.7%
Cc1cc(C(=O)Nc2nnc(C3CCCCC3)s2)no1,.,.,4.3%,.,?,-2.7%
CC1CCN(C(=O)c2cccc(NC(=O)c3nsc4ccccc34)c2)CC1,.,.,.,.,3.38µM*,.
O=c1oc(CCO)cc2ccc(-c3ccc4[nH]ccc4c3)cc12,-0.5%,?,.,14.6µM*,2.69µM*,.
CCC(C(=O)NCc1ccccc1Cl)n1nc(C)c2sc3ccccc3c2c1=O (configuration not stated),.,.,.,.,-12.6%,.
Cc1sc2ncn(CC(=O)N3CCN(c4ccccc4F)CC3)c(=O)c2c1S(=O)(=O)N1CCN(c2ncccn2)CC1,.,.,9.3%,.,5.6%,.
Cc1ccc(C(=O)Nc2ccc(N3CCN(C)CC3)cc2)cc1,2.51µM*,2.24µM*,.,?,19µM*,.
O=C(Nc1ccc2nc3n(c(=O)c2c1)CCCCC3)c1cccc(C(F)(F)F)c1,.,.,2.4%,.,-15.1%,.
COc1cccc2cc(-c3ccnc(=S)[nH]3)oc12,4.3%,4.5%,11.2µM*,3.4%,-18.5%,-0.3%
COc1ccc(-c2nc3ccccc3s2)cc1NC(=O)c1ccc(F)cc1,.,.,-6.2%,.,-1.3%,.
O=c1oc2cc(O)ccc2c2oc3cc(O)ccc3c12,1.0%,0.7%,-23.5%,6.9%,19µM*,-1.7%
CCc1cccc(C)c1NC(=O)c1cc(S(=O)(=O)NCc2ccccc2Cl)ccc1F,.,.,.,.,-2.8%,.
CCOc1ccc2nc(/N=C/c3c(C)[nH]n(-c4ccc(C)cc4)c3=O)sc2c1,?,?,14.1µM*,16.5%,4.78µM*,7.94µM*
CN(C)CCCc1c2ccccc2nc2ccc(Cl)cc12,.,.,1.5%[9.22 µM],.,.,0.3%[7.66 µM]
Cn1/c(=N/N=C/c2ccc(N3CCOCC3)cc2)sc2ccccc21,29.6%,?,26.3%,12.6%,3.01µM*,-1.0%
Cc1sc2c(c1C)c(=O)n(-c1cccc(C(F)(F)F)c1)c(=O)n2Cc1ccc(F)cc1,.,.,1.3%,.,-3.2%,.
COc1ccc(CCNC(=O)Cn2nc(C)n3c(cc4cc(F)ccc43)c2=O)cc1OC,.,.,-9.2%,.,-0.5%,.
O=C(CCn1cnc2onc(-c3ccc(F)cc3)c2c1=O)N1CCN(c2cccc(Cl)c2)CC1,.,.,.,.,-2.1%,.
Cc1cc(NC(=O)CSc2nc3c(cc2C#N)CCCC3)no1,1.58µM*,2.51µM*,3.98µM*,?,?,-0.4%
Cc1ccc(OCc2ccc(C(=O)N3CCOCC3)cc2)cc1C,1.41µM*,3.55µM*,11.2µM*,?,6.75µM*,-11.7%
CCOC(=O)c1nn(-c2ccc(Cl)cc2C)ccc1=O,-0.3%,-0.8%,.,4.9%,-1.3%,.
COc1ccc(NC(=O)c2oc3ccccc3c2NC(=O)COc2ccc(C(C)C)cc2)c(OC)c1,.,.,0.6%,.,-4.3%,.
CCCC(=O)N1CCN(c2nc3ccc(CC)cc3s2)CC1,?,?,.,12.8%,13.5µM*,.
N/C(=N\OC(=O)COc1ccc2ccccc2c1Br)c1ccncc1,1.7%,10.8%,1.4%,?,21.3µM*,0.3%
SMILES,Rab9 promoter act,NPC1 prom act,SMN2 splice enh,ELG1 genotox,FLuc counter,KinaseGlo FLuc
COc1cc(C(CC(=O)Nc2cccc(C(C)=O)c2)N2Cc3ccccc3C2=O)cc(OC)c1OC (configuration not stated),.,.,.,.,-10.9%,.
Cc1nc(NC(=O)c2ccccc2)sc1-c1csc(Nc2cccc(Cl)c2)n1,1.9%,0.2%,-33.3%,-6.8%,?,-3.2%
Oc1c(C(c2ccccc2F)N2CCOCC2)sc2nc(-c3ccco3)nn12 (configuration not stated),.,.,.,.,-2.2%,.
O=C(O)COc1ccccc1/C=N/NC(=O)c1cc(-c2ccc(F)cc2)nc2ccccc12,-3.6%,-2.8%,-0.6%,-0.3%,1.9µM*,-3.8%
CC(=O)N1N=C(c2ccc(C)cc2)CC1c1ccc2c(c1)OCO2 (configuration not stated),?,2.82µM*,.,?,15.1µM*,.
Nc1c(S(N)(=O)=O)cc(S(N)(=O)=O)cc1S(N)(=O)=O,.,.,-14.9%[9.22 µM],.,.,-1.8%[7.66 µM]
O=c1c(-c2cccc(F)c2)nc2cncnc2n1C1CC1,.,.,5.9%,.,.,-0.4%
Cc1ccccc1C(=O)Nc1ccc(Cl)cn1,3.55µM*,2.51µM*,29.1%,10.3µM*,16.9µM*,-20.4%
CS(=O)(=O)N1N=C(c2ccc(Br)cc2)CC1c1ccc2c(c1)OCO2 (configuration not stated),0.631µM*,1.12µM*,25.1µM*,?,4.26µM*,-2.2%
CCC(=O)C1=C(c2ccc(OC)c(OC)c2)N(C(=O)CC)n2c(CC)nnc2S1,.,.,.,.,-5.1%,.
CC(=O)Nc1ccc(/C=N/NC(=O)c2cc(-c3ccco3)nc3ccccc23)cc1,3.1%,2.7%,.,3.2%,2.13µM*,.
COc1ccc(OCc2cccc(C(=O)NN)c2)cc1,0.0891µM*,0.0891µM*,3.16µM*,?,6.01µM*,-11.0%
CC(C)CC(=O)/C=C/n1c(=S)oc2ccccc21,-46.0%,-32.0%,-67.9%,-15.6%,0.953µM*,-2.7%
c1ccc2c(c1)[nH]c1ccccc12,.,.,-2.5%,.,.,.
COc1cccc(/C=C2/SC(=S)N(CC(=O)NNC(=O)c3ccccc3OC)C2=O)c1,-0.4%,-1.9%,.,2.9%,13.5µM*,.
O=C(Nc1ccc(CN2CCOCC2)cc1)c1ccc(Br)cc1,11.8%,?,.,?,?,.
O=C(NNC(=S)Nc1ccccc1)c1cccs1,1.58µM*,?,10µM*,?,?,-2.6%
O=C(Nc1ccncc1)c1ccc2c(c1)C(=O)N(CC1CCCO1)C2=O (configuration not stated),-0.8%,-2.0%,-2.7%,1.7%,-5.7%,2.7%
Cc1cc(C(=O)O)ccc1-n1c(C)cc(C=C2C(=O)c3ccccc3C2=O)c1C,9.5%,1.3%,.,7.8%,?,.
CCc1ccc2nc(N3CCC(C(=O)O)CC3)sc2c1,.,.,?,.,0.213µM*,.

# Compound activity from PubChem.
